This is a sample that favours compounds with a hit; in the whole collection about 10% have one here.
HEK cytotox: HEK 293 cell cytotoxicity | 94,000 compounds, 6.6% hits | HEK 293 viability, ATP luminescence (CellTiter-Glo), 48-72 h | Potency, µM (doses to about 115 µM), for the others: at the top dose activity change, negative = cytotoxicity, usual class: inhibitors | AID 1345083; also: % is scaled to controls: 0 for no effect and ±100 for the full control effect; nearly all actives have a fitted effect of over 60% in size
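Pintool-delivered compounds were incubated with HEK 293 cells (250 cells/well) at 37 degree Celsius for 48 or 72 hr. ATP-dependent luminescence (CellTiter-Glo) then reported remaining viable cells.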
NPR1 antag: antagonists of human natriuretic peptide receptor Npr1. Potency, µM (titrated, usually from 46.3 µM), for inactives: at the top dose activity change, negative = inhibition, usual class: inhibitors. HEK293 hNpr1 GloSensor cGMP, ANP-stimulated luminescence. 76,000 compounds, 1.6% hits. P16066; calls by dose curve; also: % is scaled to controls: 0 for no effect and ±100 for the full control effect; nearly all actives have a fitted effect of over 60% in size
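HEK293 cells stably expressing human Npr1 and cGMP GloSensor pGS-40F, loaded 2 h with 2% GloSensor reagent, given compound 30 min at room temperature. Luminescence read before and 20 min after 0.1 nM hNppA.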
FLuc inh-1: inhibitors of firefly (Photinus pyralis) luciferase; purified P. pyralis luciferase, luminescence, biochemical; Potency, µM (series often up to 115 µM), actives largely listed as inhibitors; P08659; 76,000 compounds, 2.5% hits; AID 1347043; also: % is scaled to controls: 0 for no effect and ±100 for the full control effect; nearly all actives have a fitted effect of over 65% in size
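FLuc 10nM, D-luciferin 10uM, ATP 10uM, Mg acetate 10mM, Tris acetate pH 7.5, Tween/BSA; cpd qHTS; enzyme added last; CCD luminescence.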
GPT2 inh: blocks human glutamate pyruvate transaminase 2. Q8TD30. Recombinant GPT2, coupled pyruvate oxidase/HRP Amplex Red fluorescence. Potency, µM (doses to about 57.7 µM), for inactives: at the highest dose activity change, negative = inhibition, most hits filed as inhibitors. 100,000 compounds, 0.25% hits. AID 1671188; also: % is scaled to controls: 0 for no effect and ±100 for the full control effect; nearly all actives have a fitted effect of over 60% in size
Target sequence (Q8TD30 whole entry, looked up): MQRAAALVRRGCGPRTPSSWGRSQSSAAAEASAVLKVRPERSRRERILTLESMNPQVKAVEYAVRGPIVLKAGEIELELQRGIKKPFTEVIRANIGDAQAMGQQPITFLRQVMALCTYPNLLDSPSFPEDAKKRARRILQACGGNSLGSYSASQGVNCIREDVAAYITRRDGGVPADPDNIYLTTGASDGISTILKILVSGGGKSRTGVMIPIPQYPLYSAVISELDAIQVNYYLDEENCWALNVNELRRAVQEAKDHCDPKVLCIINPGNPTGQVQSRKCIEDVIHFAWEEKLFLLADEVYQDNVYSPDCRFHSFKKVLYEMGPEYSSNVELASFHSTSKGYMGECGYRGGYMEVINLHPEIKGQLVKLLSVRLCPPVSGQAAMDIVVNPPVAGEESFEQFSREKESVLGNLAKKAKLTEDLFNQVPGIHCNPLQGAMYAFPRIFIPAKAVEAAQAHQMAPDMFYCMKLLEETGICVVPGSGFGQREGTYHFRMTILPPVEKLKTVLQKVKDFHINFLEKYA
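Fluorescence read-out: pyruvate from GPT2 turnover coupled to pyruvate oxidase, HRP and Amplex Red (0.2mM ThPP, 0.2U/mL PO and HRP, 50uM Amplex final). Substrates 250uM a-KG, 2mM L-alanine; enzyme 10ng/uL; 30 min RT.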
3T3 cytotox: NIH 3T3 cell cytotoxicity | Potency, µM (series often up to 96.7 µM), for the others: at the highest dose activity change, negative = cytotoxicity, usual class: inhibitors | AID 1345082 | NIH 3T3 viability, CellTiter-Glo ATP luminescence, 48-72 h | 94,000 compounds, 4.3% hits; also: % is scaled to controls: 0 for no effect and ±100 for the full control effect; nearly all actives have a fitted effect of over 55% in size
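Cytotoxicity was measured by CellTiter-Glo ATP luminescence after 48 or 72 h compound exposure at 37 °C. Mouse NIH 3T3 fibroblasts were seeded at 400 cells/well and dosed by 23 nL pin transfer.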
FLuc SDR -ATP: binders stabilizing firefly luciferase, without ATP; shares compounds with FLuc inh-1; Purified FLuc-C-HiBiT, Nano-Glo HiBiT luminescence, no ATP; Potency, µM (highest dose often 32.7 µM), without a hit: top-dose activation (signal gain), hits mostly activators; 1,300 compounds, 7.8% hits; also: nearly all actives have a fitted effect of over 55% in size
FLuc SDR ATP: stabilizes firefly luciferase with ATP present; AID 1963319; shares compounds with FLuc inh-1; purified FLuc-C-HiBiT + ATP, HiBiT complementation luminescence; 1,300 compounds, 8.7% hits; Potency, µM (highest dose often 32.7 µM), for the others: top-dose activation (gain of signal), usual class: activators;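 also: signal reports ligand binding via conformational change of the enzyme rather than luciferase catalysis; % of control where 0% means no effect; nearly all actives have a fitted effect of over 55% in size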
FLuc inh-2: firefly luciferase enzyme inhibition; shares compounds with FLuc inh-1; purified FLuc-C-HiBiT enzyme, luciferin luminescence; Potency, µM (doses to about 32.7 µM), inactives show top-dose activity change, negative = inhibition, actives largely listed as inhibitors; 1,300 compounds, 42% hits; AID 1963320; also: % is scaled to controls: 0 for no effect and ±100 for the full control effect; nearly all actives have a fitted effect of over 70% in size
Numbers without * were called inactive; i = inactive; ? = inconclusive; . = not tested or not shown; ! = not active in a repeat; [ ] = remark or other dose. Unless noted, calls follow the shape of the dose curve; as a rule, active = well fitted curve in the direction sought with a large enough effect; inconclusive = small, poorly fitted or top-dose-only effect, or another doubt; inactive = no such curve, though single readings can be large; an effect the other way counts as inactive or inconclusive. Potency is read from the fitted curve at half-maximal effect.

SMILES	HEK cytotox	NPR1 antag	FLuc inh-1	GPT2 inh	3T3 cytotox	FLuc SDR -ATP	FLuc SDR ATP	FLuc inh-2
COc1ccc(F)c(-c2nc(Cn3cnc4ccccc43)c(C)o2)c1	?	?	i	-16%	?	.	.	.
C=CCCC(CN1CCCOCC1)Oc1ccc2cccc(OC)c2n1 (centres undefined)	?	0%	i	-3%	?	.	.	.
C[S+](=O)([O-])c1ccc(-c2nnc3ccc(C(=O)NC4CC4)cn23)cc1	-9%[172 µM]	.	.	1%[88.5 µM]	-14%[138 µM]	.	.	.
CN(C)c1ccc(-c2nc(C3CCOC3)no2)cc1 (centres undefined)	?	?	4µM*	-7%	-33%	24%	?	?
O=C1c2cnc(-c3cc4ccccc4o3)nc2OCCN1Cc1ccccc1	?	8.9µM*	0.1µM*	-3%[88.5 µM]	?	?	?	1.6µM*
CN(C)c1nc2c(c(=O)[nH]1)CCN(Cc1ccccc1Br)CC2	0%	2%	i	4%	-6%	.	.	.
CSCC(=O)Nc1nc2c(s1)C[C@]1(C)CC[C@@H]3[C@H](OC(=O)[C@H]3C)[C@H]1[C@@H]2C	35µM*	7.1µM*	0.89µM*	i	100µM*	?	?	4.5µM*
O=C(Nc1ccc2c(c1)OCCO2)N1CCCC(c2nc(C3CCOCC3)no2)C1 (centres undefined)	-5%	1%	13µM*	3%	-7%	23%	21%	?
Cc1ccc(NC(=O)C2CCN(C(=O)c3ncn4c3COC(c3ccccc3)C4)CC2)cc1C (centres undefined)	5%	6%	4µM*	-2%	i	14%	?	?
CC(C)(C)c1nc(C(=O)NCCc2ccc(Cl)cc2)n2ccccc12	-24%	.	.	-16%	?	.	.	.
COc1ccc(-c2cc(N3CCCC(NC(=O)c4ccc(OC)c(OC)c4)C3)n[nH]2)cc1 (centres undefined)	?	-15%	3.2µM*	?	?	?	?	3.9µM*
Cc1ccc(C2Cn3nnc(C(=O)N4CCC(C(=O)NCc5ccccc5Cl)CC4)c3CO2)cc1 (centres undefined)	2%	4%	?	i	i	.	.	.
Cc1ccc(-n2ncc3c(N4CCCC(C)C4)ncnc32)c(C)c1 (centres undefined)	.	.	.	.	.	29%	20%	11µM*
CCN(CC1CCOCC1)C(=O)c1cccnc1SC/C=C/c1ccccc1	?	-5%	11µM*	i	-25%	8%	5%	?
CN1CCc2c([nH]c3ccccc23)C12CCN(C(=O)C1CC1)CC2	?	0%	i	i	-3%	.	.	.
O=C1Nc2ccc(/C=C/c3ccccc3)cc2C(=O)N2CC[C@H](NS(=O)(=O)c3cccs3)[C@@H]12	?	0%	?	2%	?	.	.	.
COc1ccc(-c2nc3ccccc3s2)cc1NC(C)=O	.	.	.	.	.	15%	15%	?
COc1ccccc1NC(=O)Cn1c(C)ccc(NC(=O)Nc2ccc(C)cc2)c1=O	?	?	0.63µM*	i	22µM*	?	?	0.7µM*
COCCN1C(=O)N(C)C(=O)C12CCN(Cc1ccc(C(=O)OC)cc1)C2 (centres undefined)	-8%	.	.	-3%	-15%	.	.	.
COc1cccc(-c2cc3c(=O)n(CCNC(=O)c4ccccc4F)ccn3n2)c1	?	-8%	?	-4%	-28%	.	.	.
c1ccc(-c2nc3ccncc3[nH]2)cc1	?	-13%[70.6 µM]	?	3%[88.5 µM]	?	.	.	.
Cc1ccc(NS(=O)(=O)c2ccccc2)c(=O)n1CC(=O)N1CCCCC1	-21%	2%	i	4%	-9%	.	.	.
CCc1ccc(NC(=O)N2CCCC(c3noc(COc4ccccc4)n3)C2)cc1 (centres undefined)	?	?	1.4µM*	i	?	?	?	2.8µM*
Cc1nc(-c2c3n(c(=O)n(CC(=O)Nc4ccc(C)c(F)c4)c2=O)CCCC3)no1	-5%	3%	i	1%	-23%	.	.	.
Cc1ccccc1C(=O)N1CCN(C(=O)c2nc3cccnc3n(CCc3ccccc3)c2=O)CC1	?	.	.	-4%	-29%	.	.	.
SMILES	HEK cytotox	NPR1 antag	FLuc inh-1	GPT2 inh	3T3 cytotox	FLuc SDR -ATP	FLuc SDR ATP	FLuc inh-2
Nc1nc2c([nH]c(=O)n2C2OC(CO)C(O)C2O)c(=O)[nH]1 (centres undefined)	.	.	.	.	.	14%	8%	0%
Cc1ccc2nc(-c3ccc(NC(=O)C(F)(F)F)cc3)sc2c1	.	.	.	.	.	28%	?	0.79µM*
Cc1ccc(C2Cn3nnc(C(=O)N4CCC(C(=O)NC5CCCCCCC5)CC4)c3CO2)cc1 (centres undefined)	?	-2%	?	-12%	-15%	.	.	.
O=C(c1ccccc1Cl)N1CCN(c2ccc3nnc(C4CC4)n3n2)CC1	-2%	.	.	.	-25%	.	.	.
CN(C)CCNC(=O)c1nc2nc(-c3ccccc3)c(Cl)cc2n1C	-24%[172 µM]	-1%[70.6 µM]	i	1%[88.5 µM]	?	.	.	.
C=CCCOC(=O)N1CC(=O)N(Cc2cccc(F)c2)CC(O)C1 (centres undefined)	i	.	.	.	?	.	.	.
CC(=O)Nc1cc(-c2nc3ccccc3s2)ccc1C	.	.	.	.	.	29%	20%	?
Cc1ccc2c(C)c(C(=O)N3C[C@@H](CN4CCC(O)CC4)[C@@H](CO)C3)oc2c1	i	3%	i	4%	i	.	.	.
O=C(NC1CCCCC1)[C@@H]1C[C@@H](O)CN1C1CCN(C(=O)c2ccccc2)CC1	5%	8%	i	i	1%	.	.	.
COc1ccc(Cn2c(=O)c(C(=O)N3CCN(C(C)=O)CC3)nc3cccnc32)cc1	2%	.	.	i	-6%	.	.	.
Cc1ccc2nc(-c3ccc(NC(=O)CSc4nnc(C)s4)cc3)sc2c1	.	.	.	.	.	16%	15%	0.62µM*
COc1ccc(-c2nc3ccccc3s2)cc1NC(=O)c1cccc([N+](=O)[O-])c1C	.	.	.	.	.	15%	14%	6.2µM*
CCNC(=O)N1CC(N2C(=O)c3c(c(C)nn3-c3ccccc3)C2C2CC2)C1 (centres undefined)	?	.	.	.	-27%	.	.	.
CCCN1C(=O)c2ccc(-c3nc4ccccc4s3)cc2C1=O	.	.	.	.	.	?	18%	2µM*
CC(C)N1CCN(C(=O)c2cc3c(=O)[nH]c(-c4ccccc4)cn3n2)CC1	-25%	7%	i	i	-20%	.	.	.
O=C(NCCc1c[nH]c2ccccc12)[C@@H]1C[C@H]2C(=O)NCCCCCCN(C(=O)c3ccco3)[C@H]2C1	-10%	-21%	i	i	0%	.	.	.

Screening results (PubChem)
